From PubChem BioAssay
Hits are enriched below; roughly 3.9% of the tested compounds scored in any of these assays.
Caspase-7 inhib = allosteric or competitive inhibitors of human caspase-7. recombinant caspase-7, Ac-DEVD-AFC fluorescence rate. Potency, µM (highest dose often 57.5 µM), inactives show at the highest dose activity change, negative = inhibition, hits mostly inhibitors. AID 889. 75,000 compounds, 0.02% hits. P55210; active = well fitted inhibition curve with a large enough effect in the main read-out, with a control signal flat, not every such curve was filed as active; inconclusive = small, poorly fitted or top-dose-only effect, or a change in a side signal; note: % of control where 0% means no effect
Caspase-1 inhib = caspase-1 (human) inhibition, allosteric or competitive. Caspase-1 enzyme, Ac-WEHD-AFC fluorogenic rate. Potency, µM (doses to about 57.5 µM), for the others: top-dose activity change, negative = inhibition, actives largely listed as inhibitors. 75,000 compounds, 0.03% hits. AID 900;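 note: plate controls were vehicle for no effect and no substrate for full effect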
ERK AVP block = vasopressin-driven ERK pathway inhibition. HEK293-V1b, vasopressin-stimulated pERK AlphaScreen. Potency, µM (highest dose often 57.5 µM), for inactives: top-dose activity, negative = inhibition, most hits filed as inhibitors. 72,000 compounds, 0.99% hits; note: % is set by controls: 0 for no effect and ±100 for the full control effect; nearly all actives have a fitted effect of over 55% in size
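HEK293 cells stably expressing V1b receptor, preincubated 30 min at 37 °C with compound, then stimulated 5 min with 25 nM vasopressin. Phospho-ERK by AlphaScreen SureFire after 5 h RT; normalized to DMSO and vasopressin; AC50 by Hill fit.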
15-hLO inh = blocks human 15-lipoxygenase activity; P16050; purified 15hLO-1, xylenol orange hydroperoxide absorbance; Potency, µM (doses to about 57.1 µM), for the others: at the highest dose activity change, negative = inhibition, usual class: inhibitors; 74,000 compounds, 1.4% hits; AID 887; note: % is set by controls: 0 for no effect and ±100 for the full control effect; nearly all actives have a fitted effect of over 55% in size
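Compounds were preincubated 15 min at room temperature with 40 nM purified human enzyme (25 mM Hepes pH 7.5, 0.01% Triton X-100); 50 uM arachidonic acid reacted 6 min. Fe-xylenol orange detection, 30 min, absorbance ratio 573/405 nm.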
Tau filament bind = binders of human tau filaments. P10636. recombinant tau filaments, thioflavin S fluorescence, 15 h; filaments grown with octadecylsulfate alongside compound. Potency, µM (highest dose often 57.1 µM), for the others: at the top dose activity change, negative = inhibition. 71,000 compounds, 2% hits. AID 596;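 note: % is set by controls: 0 for no effect and ±100 for the full control effect; actives lower thioflavin S fluorescence by blocking filaments or displacing dye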
Target sequence (P10636 whole entry, looked up): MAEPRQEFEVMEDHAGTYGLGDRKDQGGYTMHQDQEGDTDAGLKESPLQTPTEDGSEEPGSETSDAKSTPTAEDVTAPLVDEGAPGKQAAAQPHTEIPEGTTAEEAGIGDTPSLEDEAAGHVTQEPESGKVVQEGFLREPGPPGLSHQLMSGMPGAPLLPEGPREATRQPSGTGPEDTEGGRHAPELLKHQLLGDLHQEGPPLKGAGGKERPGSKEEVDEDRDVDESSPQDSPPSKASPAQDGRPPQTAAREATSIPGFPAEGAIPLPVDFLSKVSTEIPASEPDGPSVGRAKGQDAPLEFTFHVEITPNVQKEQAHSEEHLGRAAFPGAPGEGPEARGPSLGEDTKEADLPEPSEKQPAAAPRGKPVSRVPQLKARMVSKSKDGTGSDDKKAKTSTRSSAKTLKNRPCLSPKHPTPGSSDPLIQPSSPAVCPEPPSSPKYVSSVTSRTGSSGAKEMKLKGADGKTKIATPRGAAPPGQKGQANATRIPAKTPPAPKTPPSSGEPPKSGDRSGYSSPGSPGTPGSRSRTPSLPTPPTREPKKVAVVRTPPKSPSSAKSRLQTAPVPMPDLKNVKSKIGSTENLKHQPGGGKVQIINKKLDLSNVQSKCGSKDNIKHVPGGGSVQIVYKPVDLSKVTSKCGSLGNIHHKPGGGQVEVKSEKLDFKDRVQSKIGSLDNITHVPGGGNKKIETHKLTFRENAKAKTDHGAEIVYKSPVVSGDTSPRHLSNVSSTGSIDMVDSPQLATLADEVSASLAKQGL
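His-tagged recombinant human tau (exons 2, 3 and 10 included), 1 uM, was induced to fibrillize by 30 uM sodium octadecylsulfate with compound present. After 15 h at 37 C, thioflavine S fluorescence (ex 450, em 510 nm) was read.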
Numbers without * were called inactive; ? = inconclusive; nt = no result shown; ! = a repeat was not active; [ ] = dose if it differs, or a comment. Unless noted, calls come from the whole dose curve; as a rule, active = well fitted curve in the direction sought with a large enough effect; inconclusive = small, poorly fitted or top-dose-only effect, or another doubt; inactive = no such curve, though single readings can be large; an effect the other way counts as inactive or inconclusive. Potency is the fitted concentration of half-maximal effect.

SMILES	Caspase-7 inhib	Caspase-1 inhib	ERK AVP block	15-hLO inh	Tau filament bind
NCS(=O)(=O)O	1%[11.5 µM]	0%[11.5 µM]	-10%[11.5 µM]	-2%[11.4 µM]	2%[11.4 µM]
O=C(O)[C@@H]1Cc2c([nH]c3ccccc23)[C@@H](CCCCO)N1	0%[11.5 µM]	-3%[11.5 µM]	9%[11.5 µM]	-5%[11.4 µM]	44%[11.4 µM]
CCOC(=O)c1cc2c(=O)n3ccccc3nc2n(Cc2ccccc2)c1=N	?	nt	5%	-9%	1.6µM*
Cc1ccc(C2=C(Cl)C(=O)C(c3ccc(C)cc3)=C(Cl)C2=O)cc1	-2%[11.5 µM]	4%[11.5 µM]	10%[11.5 µM]	?	-2%[11.4 µM]
CC(=O)OCC1OC(C#Cc2ccc(Cl)cc2)C=CC1OC(C)=O (configuration not stated)	0%[11.5 µM]	0%[11.5 µM]	6%[11.5 µM]	-14%[11.4 µM]	nt
NCCC[C@@H](CC(=O)N[C@@H]1CCCC[C@H]1C(=O)N[C@H](CC(=O)N[C@@H](CCC(=O)O)CC(=O)O)Cc1ccccc1)NC(=O)C[C@H](CO)NC(=O)[C@@H]1CNCC[C@H]1N	nt	nt	nt	nt	-1%
C/C(=N\NC(=O)c1ccncc1)c1ccc2ccccc2c1O	-4%[11.5 µM]	-4%[11.5 µM]	7%[11.5 µM]	19%[11.4 µM]	78%[11.4 µM]
COC(=O)Cc1c(C)c2cc(Cl)c(OC(=O)c3ccco3)cc2oc1=O	?	nt	13µM*	-4%	17%
CN(C)C=Nc1ncc2c([nH]c3ccccc32)c1C#N	0%	-4%	25µM*	?	-6%
COc1cccc(-c2cc(C(=O)N/N=C/c3ccccc3O)[nH]n2)c1	-13%	-5%	nt	9%	nt
CCOC(=O)CSc1nc2c(c(=O)[nH]c(=O)n2C)n1CCc1ccccc1	-2%	4%	-15%	3%	-2%
O=C(Nc1ccc2[nH]c3c(c2c1)CCCC3)c1ccco1	-23%	?	-22%	16µM*	271%
CNc1ncncc1-c1ccccc1C	-4%	-4%	2%	6%	-4%
CC(=O)c1cc(C)oc1C	0%	0%	6%	-2%	12%
Oc1ccc2c(c1)OC(c1ccc(O)c(O)c1)C(O)C2 (configuration not stated)	-4%	2%	?	13µM*	nt
COc1cc(OC)c(OC)cc1CNc1cc(C)ccc1OC	-3%	-1%	25µM*	-3%	?
COCCn1nnnc1C(c1ccccc1)N1CCN(Cc2ccc3c(c2)OCO3)CC1 (configuration not stated)	2%	2%	40µM*	-30%	12%
CC#C[C@@]1(O)CC[C@H]2[C@@H]3CCC4=CC(=O)CCC4=C3[C@H](c3ccc(N(C)C)cc3)C[C@]21C	-2%[25.7 µM]	-4%[25.7 µM]	-12%[25.7 µM]	-12%[25.6 µM]	-28%[25.6 µM]
CCN1CCCC1CNC(=O)CSc1cc(=O)n(C)c2cc(Cl)ccc12 (configuration not stated)	6%	0%	19%	12%	40%
Cc1c(N=c2c(=O)c3ccccc3c2=O)c(=O)n(-c2ccccc2)n1C	-5%	-12%	20µM*	-14%	16µM*
CCOC(=O)CSc1cc(=O)n(C)c2cc(Cl)ccc12	-2%	0%	14%	13µM*	0%
C[Si](C)(c1ccc(C(=O)O)cc1)c1ccc(C(=O)O)cc1	2%[11.5 µM]	-3%[11.5 µM]	17%[11.5 µM]	-29%[11.4 µM]	5%[11.4 µM]
CCOC(=O)c1cnn2c(C(F)(F)F)cc(-c3ccccc3)nc12	?	nt	15%	-12%	13µM*
COC(=O)c1ccc(C(NC(=O)OCc2ccccc2)/C(=C/[C@@H](C)C(=O)N[C@@H](CO)Cc2ccccc2)c2cccnc2)cc1 (some centres not stated)	-3%	-3%	14%	25µM*	12%
CCCCCCCCCCCCCCCC(=O)NCCc1ccc(O)c(O)c1	-2%	1%	2%	-5%	nt
SMILES	Caspase-7 inhib	Caspase-1 inhib	ERK AVP block	15-hLO inh	Tau filament bind
CC1=C(/C=C/C(C)=C/C=C/C(C)=C/C(=O)Nc2ccc(O)cc2)C(C)(C)CCC1	-3%	-6%	7%	?	3.2µM*
Nc1c2c(nc3ccccc13)CCC[C@H]2O	1%	4%	2%	3%	0%
O=C(c1cccc(F)c1)N1CCC2(CC1)CN(c1ccccc1)C2	-1%	-2%	-20%	-13%	0%
c1ccc2c(N3CCNCC3)nc(-c3ccc4c(c3)OCO4)nc2c1	1%	2%	8%	?	3%
Nc1ncnc2c1nc(Br)n2[C@H]1O[C@H]2COP(=O)(O)O[C@H]2[C@@H]1O	2%	0%	5%	?	40µM*
NCC1OC(OC2C(N)CC(N)[C@@H](O)[C@@H]2OC2O[C@H](CO)[C@@H](O[C@@H]3OC(CN)C(O)C(O)C3N)C2O)C(N)C(O)C1O (some centres not stated)	2%	0%	4%	6%	nt
CC(=O)Nc1cccc(C(=O)Oc2cccc(C)c2)c1O	1%	-2%	26%	16µM*	-5%
